Laboratory results from ChEMBL document CHEMBL3988442, “University of Dundee, Small-Polar-MMV Screening Library” (2021).
For part of these data: Entries with a potency or affinity are not part of this list.

How the values were obtained:
[1] = target: T1, Methionyl-tRNA synthetase, putative (Leishmania donovani (strain BPK282A1)) (UniProt E9BF75); assay: Leishmania donovani Methionine tRNA synthetase (LdMetRS):v7. Dose response assay; type: functional; design: conc 80 nM, time 150 minutes
T1 sequence (whole entry): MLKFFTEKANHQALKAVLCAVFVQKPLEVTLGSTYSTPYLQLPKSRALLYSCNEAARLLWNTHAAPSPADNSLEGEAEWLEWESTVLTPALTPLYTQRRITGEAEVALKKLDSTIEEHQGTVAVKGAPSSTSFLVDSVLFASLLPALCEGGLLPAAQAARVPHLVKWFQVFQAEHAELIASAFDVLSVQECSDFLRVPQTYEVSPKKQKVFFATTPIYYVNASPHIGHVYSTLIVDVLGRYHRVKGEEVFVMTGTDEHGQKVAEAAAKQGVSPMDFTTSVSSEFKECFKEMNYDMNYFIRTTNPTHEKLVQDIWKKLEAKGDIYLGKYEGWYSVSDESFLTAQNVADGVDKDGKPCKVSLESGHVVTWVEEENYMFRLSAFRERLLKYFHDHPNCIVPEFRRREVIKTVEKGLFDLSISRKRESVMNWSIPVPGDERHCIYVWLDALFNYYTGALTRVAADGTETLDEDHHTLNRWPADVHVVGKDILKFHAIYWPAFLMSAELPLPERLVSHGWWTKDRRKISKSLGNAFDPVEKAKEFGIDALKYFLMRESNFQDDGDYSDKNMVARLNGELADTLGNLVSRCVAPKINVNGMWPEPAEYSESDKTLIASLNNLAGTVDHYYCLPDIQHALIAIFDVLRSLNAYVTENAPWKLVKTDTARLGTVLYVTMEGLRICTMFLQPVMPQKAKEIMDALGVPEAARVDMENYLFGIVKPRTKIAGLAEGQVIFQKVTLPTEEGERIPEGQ

[2] = target: Protein translocase subunit SecA (Escherichia coli (strain K12)) (UniProt P10408); assay: Assay to Identify E. coli SecA ATPase Inhibitors; type: functional; design: scale not given: direction of the effect not stated beside the values; conditions: 30 µM
Protein translocase subunit SecA (Escherichia coli (strain K12)), sequence (P10408 whole entry): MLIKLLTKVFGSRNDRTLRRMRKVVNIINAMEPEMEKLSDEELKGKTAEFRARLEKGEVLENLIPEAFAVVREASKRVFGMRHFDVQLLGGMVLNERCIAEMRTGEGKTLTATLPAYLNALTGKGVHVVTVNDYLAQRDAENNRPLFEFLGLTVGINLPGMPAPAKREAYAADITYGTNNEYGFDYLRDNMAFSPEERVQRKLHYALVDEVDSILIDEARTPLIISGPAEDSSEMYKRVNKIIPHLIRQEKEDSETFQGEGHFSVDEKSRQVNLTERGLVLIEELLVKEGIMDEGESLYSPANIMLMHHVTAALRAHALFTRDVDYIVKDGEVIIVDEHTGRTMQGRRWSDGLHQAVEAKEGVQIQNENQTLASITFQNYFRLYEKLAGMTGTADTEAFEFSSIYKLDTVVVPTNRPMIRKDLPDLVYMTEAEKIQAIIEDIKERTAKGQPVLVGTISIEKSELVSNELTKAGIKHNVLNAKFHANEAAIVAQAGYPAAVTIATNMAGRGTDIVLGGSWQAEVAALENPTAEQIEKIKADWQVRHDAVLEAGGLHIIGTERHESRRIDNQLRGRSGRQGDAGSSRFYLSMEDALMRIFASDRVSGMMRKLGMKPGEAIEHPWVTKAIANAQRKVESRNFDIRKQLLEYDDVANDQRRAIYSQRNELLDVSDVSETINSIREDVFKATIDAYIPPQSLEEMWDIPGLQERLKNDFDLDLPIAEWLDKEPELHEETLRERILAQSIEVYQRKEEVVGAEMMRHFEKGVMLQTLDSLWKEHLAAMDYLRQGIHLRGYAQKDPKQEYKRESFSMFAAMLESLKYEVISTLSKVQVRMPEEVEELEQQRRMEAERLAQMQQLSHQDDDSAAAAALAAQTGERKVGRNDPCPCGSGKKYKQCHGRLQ

[3] = target: T2, Ubiquitin-activating enzyme e1, putative (Leishmania donovani (strain BPK282A1)) (UniProt E9BSI1); assay: Leishmania donovani Ubiquitin Activating Enzyme (LdE1); type: functional; design: scale not given: direction of the effect not stated beside the values; conditions: 30 µM
T2 sequence (whole entry): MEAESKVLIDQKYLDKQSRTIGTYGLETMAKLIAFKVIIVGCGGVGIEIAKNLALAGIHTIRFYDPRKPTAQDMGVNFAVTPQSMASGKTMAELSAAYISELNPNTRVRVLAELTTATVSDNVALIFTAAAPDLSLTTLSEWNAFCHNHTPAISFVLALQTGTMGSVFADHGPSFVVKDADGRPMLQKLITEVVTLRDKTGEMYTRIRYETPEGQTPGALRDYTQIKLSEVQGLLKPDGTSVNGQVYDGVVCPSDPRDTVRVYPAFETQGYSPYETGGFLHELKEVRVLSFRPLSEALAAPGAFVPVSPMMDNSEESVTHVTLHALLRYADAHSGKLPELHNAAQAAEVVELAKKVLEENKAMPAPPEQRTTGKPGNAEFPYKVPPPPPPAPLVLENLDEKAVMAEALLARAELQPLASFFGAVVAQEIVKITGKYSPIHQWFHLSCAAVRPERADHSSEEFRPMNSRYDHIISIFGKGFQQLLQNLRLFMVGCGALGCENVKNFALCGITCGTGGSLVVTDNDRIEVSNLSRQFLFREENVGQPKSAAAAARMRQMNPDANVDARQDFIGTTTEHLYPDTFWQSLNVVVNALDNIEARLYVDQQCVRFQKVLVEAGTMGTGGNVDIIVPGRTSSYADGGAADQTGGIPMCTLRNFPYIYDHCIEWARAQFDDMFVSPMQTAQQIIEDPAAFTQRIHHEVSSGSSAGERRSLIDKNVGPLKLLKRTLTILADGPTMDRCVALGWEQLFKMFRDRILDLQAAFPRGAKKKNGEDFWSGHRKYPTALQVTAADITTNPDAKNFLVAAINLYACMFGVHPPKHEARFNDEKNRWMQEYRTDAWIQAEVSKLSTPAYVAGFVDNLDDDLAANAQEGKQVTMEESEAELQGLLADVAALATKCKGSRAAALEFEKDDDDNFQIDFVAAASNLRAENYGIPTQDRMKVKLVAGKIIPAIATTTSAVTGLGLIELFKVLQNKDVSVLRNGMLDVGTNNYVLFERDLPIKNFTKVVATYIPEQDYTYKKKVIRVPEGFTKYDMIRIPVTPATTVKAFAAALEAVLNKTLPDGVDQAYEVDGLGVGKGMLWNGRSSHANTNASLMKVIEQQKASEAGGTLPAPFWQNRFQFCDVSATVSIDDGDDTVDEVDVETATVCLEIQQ

[4] = target: AMP-activated protein kinase, AMPK (Homo sapiens) (UniProt P54646+O43741+P54619+Q9UGJ0+Q9Y478+Q13131+Q9UGI9); assay: AMP-dependent Kinase enzyme assay. An in vitro enzyme assay that detects ADP turnover that is directly proportional to AMPK activity. This uses naive AMPK that is activated during the assay with MK-8722; type: functional; design: scale not given: direction of the effect not stated beside the values; conditions: 30 µM
[5] = target: Sialic acid-binding Ig-like lectin 9 (Homo sapiens) (UniProt Q9Y336); assay: Hs-Siglec9 ALPHAscreen SOP 20170721; design: scale not given: direction of the effect not stated beside the values; conditions: 10 µM
Sialic acid-binding Ig-like lectin 9 (Homo sapiens), sequence (Q9Y336 whole entry): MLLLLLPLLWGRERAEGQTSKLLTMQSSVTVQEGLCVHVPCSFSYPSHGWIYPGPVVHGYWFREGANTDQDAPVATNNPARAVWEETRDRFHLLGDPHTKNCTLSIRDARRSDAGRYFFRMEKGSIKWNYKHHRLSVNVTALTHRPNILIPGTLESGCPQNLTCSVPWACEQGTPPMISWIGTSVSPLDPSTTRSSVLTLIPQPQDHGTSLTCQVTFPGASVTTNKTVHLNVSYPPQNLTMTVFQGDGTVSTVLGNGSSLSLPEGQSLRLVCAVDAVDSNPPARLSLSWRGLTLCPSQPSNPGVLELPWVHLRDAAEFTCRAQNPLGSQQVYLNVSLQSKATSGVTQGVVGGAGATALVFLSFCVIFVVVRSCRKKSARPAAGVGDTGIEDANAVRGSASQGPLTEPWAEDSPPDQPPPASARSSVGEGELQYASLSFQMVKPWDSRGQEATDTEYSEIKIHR

Trypanosoma cruzi = assay: Trypanosoma cruzi phosphomannomutase and mannose-1-phosphate guanylyltransferase assay; type: functional; design: scale not given: direction of the effect not stated beside the values; conditions: 10 µM
[6] = target: T3, Arginase-2, mitochondrial (Homo sapiens) (UniProt P78540); assay: in vitro enzyme assay to detect the production of urea directly proportional to the activity of Arginase II; type: functional; design: scale not given: in the data most compounds retested in dose-response had high values
T3 sequence (whole entry): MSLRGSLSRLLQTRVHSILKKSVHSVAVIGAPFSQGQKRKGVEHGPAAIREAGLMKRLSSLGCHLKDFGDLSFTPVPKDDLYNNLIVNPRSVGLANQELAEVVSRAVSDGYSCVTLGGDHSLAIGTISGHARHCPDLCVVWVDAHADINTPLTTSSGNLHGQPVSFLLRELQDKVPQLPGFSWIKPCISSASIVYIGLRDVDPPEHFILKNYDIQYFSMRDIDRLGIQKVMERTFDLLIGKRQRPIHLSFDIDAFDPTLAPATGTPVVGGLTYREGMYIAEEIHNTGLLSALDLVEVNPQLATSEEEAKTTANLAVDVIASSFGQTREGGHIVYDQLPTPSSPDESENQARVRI

[7] = target: T4, Proteasome subunit beta (Trypanosoma cruzi) (UniProt O96673); assay: Trypanosoma cruzi proteasome chymotrypsin-like activity (TcProtChymo) assay.; type: functional; design: scale not given: in the data most compounds retested in dose-response had high values; conditions: 9.37 µM
T4 sequence (whole entry): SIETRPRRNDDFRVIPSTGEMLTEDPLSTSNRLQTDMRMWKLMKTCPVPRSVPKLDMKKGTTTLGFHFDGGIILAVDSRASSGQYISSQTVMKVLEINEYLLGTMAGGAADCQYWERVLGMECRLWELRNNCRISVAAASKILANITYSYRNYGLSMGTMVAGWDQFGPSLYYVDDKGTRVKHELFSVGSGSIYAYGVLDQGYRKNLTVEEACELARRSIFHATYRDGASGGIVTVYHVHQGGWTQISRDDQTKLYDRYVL

Homo sapiens = species: Homo sapiens; assay: To identify inhibition of the IFN signalling (Jak-Stat) pathway via expression of an eGFP reporter gene under the control of an IFN-stimulated response element (ISRE) containing MxA promoter.; type: functional; design: scale not given: direction of the effect not stated beside the values; conditions: 30 µM
[8] = target: T5, Tyrosyl-tRNA synthetase, putative (Trypanosoma cruzi (strain CL Brener)) (UniProt Q4DSP6); assay: Trypanosoma cruzi tyrosyl tRNA synthetase (TcYRS) _High Tyrosine SOP; type: functional; design: scale not given: in the data most compounds retested in dose-response had high values; conditions: 30 µM
T5 sequence (whole entry): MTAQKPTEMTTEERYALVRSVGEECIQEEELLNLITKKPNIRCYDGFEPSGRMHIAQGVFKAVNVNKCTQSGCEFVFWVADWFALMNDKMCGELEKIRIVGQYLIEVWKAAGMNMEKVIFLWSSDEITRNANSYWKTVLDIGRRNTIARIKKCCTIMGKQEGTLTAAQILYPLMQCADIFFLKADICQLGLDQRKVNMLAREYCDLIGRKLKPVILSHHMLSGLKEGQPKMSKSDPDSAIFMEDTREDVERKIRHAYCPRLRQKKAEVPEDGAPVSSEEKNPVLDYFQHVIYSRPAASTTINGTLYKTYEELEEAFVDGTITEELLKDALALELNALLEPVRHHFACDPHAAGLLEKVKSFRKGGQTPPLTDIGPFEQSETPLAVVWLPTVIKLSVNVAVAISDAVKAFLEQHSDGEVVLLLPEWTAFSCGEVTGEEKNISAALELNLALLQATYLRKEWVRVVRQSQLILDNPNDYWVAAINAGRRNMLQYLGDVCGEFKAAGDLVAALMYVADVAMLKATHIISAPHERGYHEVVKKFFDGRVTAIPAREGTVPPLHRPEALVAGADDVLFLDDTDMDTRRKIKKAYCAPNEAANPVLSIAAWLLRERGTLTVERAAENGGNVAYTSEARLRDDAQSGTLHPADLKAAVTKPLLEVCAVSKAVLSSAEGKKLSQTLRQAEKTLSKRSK

[9] = target: T5, Tyrosyl-tRNA synthetase, putative (Trypanosoma cruzi (strain CL Brener)); assay: Trypanosoma cruzi tyrosyl tRNA synthetase (TcYRS) SOP; type: functional; design: scale not given: direction of the effect not stated beside the values; conditions: 30 µM
[10] = target: Chromo domain-containing protein 1 (Saccharomyces cerevisiae (strain ATCC 204508 / S288c) (Baker's yeast)) (UniProt P32657); assay: ScCHD-1 Enzyme Inhibition Assay; type: functional; design: scale not given: in the data most compounds retested in dose-response had high values; conditions: 30 µM
Chromo domain-containing protein 1 (Saccharomyces cerevisiae (strain ATCC 204508 / S288c) (Baker's yeast)), sequence (P32657 whole entry, the tested form may be a part): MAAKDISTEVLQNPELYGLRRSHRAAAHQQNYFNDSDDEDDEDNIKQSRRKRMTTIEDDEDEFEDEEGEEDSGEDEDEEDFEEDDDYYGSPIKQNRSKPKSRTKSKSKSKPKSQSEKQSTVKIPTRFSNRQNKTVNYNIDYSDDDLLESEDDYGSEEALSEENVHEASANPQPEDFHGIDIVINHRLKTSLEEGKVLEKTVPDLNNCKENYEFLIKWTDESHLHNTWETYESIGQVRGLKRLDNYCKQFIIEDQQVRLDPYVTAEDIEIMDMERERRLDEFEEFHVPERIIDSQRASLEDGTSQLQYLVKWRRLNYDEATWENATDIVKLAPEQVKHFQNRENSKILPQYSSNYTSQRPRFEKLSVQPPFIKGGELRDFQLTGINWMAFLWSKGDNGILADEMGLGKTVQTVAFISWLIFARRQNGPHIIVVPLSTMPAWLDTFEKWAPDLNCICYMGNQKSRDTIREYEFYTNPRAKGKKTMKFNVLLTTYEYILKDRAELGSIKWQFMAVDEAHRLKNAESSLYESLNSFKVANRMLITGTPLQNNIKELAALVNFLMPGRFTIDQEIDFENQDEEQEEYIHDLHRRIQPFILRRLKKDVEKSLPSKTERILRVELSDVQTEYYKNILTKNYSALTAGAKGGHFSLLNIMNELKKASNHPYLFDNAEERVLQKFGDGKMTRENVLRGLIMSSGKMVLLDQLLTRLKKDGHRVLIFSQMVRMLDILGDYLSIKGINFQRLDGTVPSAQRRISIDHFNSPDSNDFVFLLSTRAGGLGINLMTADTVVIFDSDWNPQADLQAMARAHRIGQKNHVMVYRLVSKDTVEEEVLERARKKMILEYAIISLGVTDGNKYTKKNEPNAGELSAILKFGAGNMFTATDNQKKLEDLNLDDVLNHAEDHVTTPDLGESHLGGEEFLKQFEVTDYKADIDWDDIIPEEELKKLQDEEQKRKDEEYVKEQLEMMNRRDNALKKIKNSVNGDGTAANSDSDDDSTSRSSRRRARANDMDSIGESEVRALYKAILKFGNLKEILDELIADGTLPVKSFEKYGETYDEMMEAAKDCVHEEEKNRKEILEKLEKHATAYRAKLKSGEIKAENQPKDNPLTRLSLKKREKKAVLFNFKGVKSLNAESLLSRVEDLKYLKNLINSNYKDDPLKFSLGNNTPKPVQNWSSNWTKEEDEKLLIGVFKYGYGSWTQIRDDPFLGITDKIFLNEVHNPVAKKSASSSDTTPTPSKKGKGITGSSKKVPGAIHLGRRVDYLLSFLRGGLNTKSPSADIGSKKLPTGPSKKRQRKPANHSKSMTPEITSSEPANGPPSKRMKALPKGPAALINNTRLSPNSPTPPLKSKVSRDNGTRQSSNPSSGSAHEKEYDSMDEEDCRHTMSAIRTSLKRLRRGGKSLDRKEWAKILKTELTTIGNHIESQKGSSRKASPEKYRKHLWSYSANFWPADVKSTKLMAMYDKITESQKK

Row | SMILES | PXC50 ([1]; MAX_EFFECT 12.14788732) | PXC50 ([1]; MAX_EFFECT 12.35154394) | Percent Effect [2] [%] | Percent Effect [3] [%] | Percent Effect [4] [%] | Percent Effect [5] [%] | Percent Effect (Trypanosoma cruzi) [%] | Percent Effect ([6]; 33.3 µM) [%] | Percent Effect [7] [%] | Percent Effect (Homo sapiens) [%] | Percent Effect [8] [%] | Percent Effect [9] [%] | Percent Effect [10] [%] | PXC50 ([1]; MAX_EFFECT 27.99295775) | PXC50 ([1]; MAX_EFFECT 39.42992874) | Percent Effect ([6]; 30 µM) [%] | PXC50 ([1]; MAX_EFFECT 13.59649123) | PXC50 ([1]; MAX_EFFECT 23.4375) | PXC50 ([1]; MAX_EFFECT 3.800475059) | PXC50 ([1]; MAX_EFFECT 6.161971831)
1 | FC1(F)CCN(Cc2cccnc2)CC12CCN(c1ccccn1)C2 (stereo not drawn) | < 4 | < 4 | -2.18 | 16.2 | 5.61 | -2.07 | -4.99 | 17.5 | 21.4 | 33.7 | 1.08 | 12.8 | -3.06 |  |  |  |  |  |  | 
2 | CCC(CO)NC(=O)c1ccc2ccc(N(C)CC3CC3)n2c1 (stereo not drawn) |  |  | 3.49 | 3.9 |  | 0.399 | 3.56 | 0.457 | 15.2 | 8.81 | 12.6 | 15 | -3.69 | < 4 | < 4 |  |  |  |  | 
3 | O=C(Cc1ccccn1)N1CCC2(CC1)CC(Oc1ccccn1)CO2 (stereo not drawn) |  |  | -3.31 | 10.7 | 4.11 | 0.184 | -1.18 | -5.36 | 12.2 | 12.5 | 7.45 | 16.7 | -7.71 |  |  | 2.7 |  |  |  | 
4 | N#CC1CCCN(c2nc(-c3ccccc3)nc3c2CCNCC3)C1 (stereo not drawn) |  |  | -2.62 | -5.48 | -0.435 | 0.626 | -4.17 | 2 | 11.2 | 2.12 | 4.17 | 3.7 | 9.39 |  |  |  | < 4 | < 4 |  | 
5 | FC1(F)CCN(Cc2ccccn2)CC12CCN(c1cccnc1)C2 (stereo not drawn) |  |  | -7.19 | 2.7 | 114 | -3.38 | -1.86 | 2.87 | 0.369 | 49.7 | -3.24 | -2.56 | -1.38 |  |  |  |  |  | < 4 | < 4
